# Reference: PubChem BioAssay (NCATS)
# “And” between values parts separate entries of the source, which are not always exact repeats. Equal entries are not always repeated. Results filed as inconclusive are left out. A call without a number means that no potency is given here. Unmarked numbers belong to inactive results. The source made the active and inactive calls. Calls come from the whole dose curve; as a rule, active = well fitted curve in the direction sought with a large enough effect; inconclusive = small, poorly fitted or top-dose-only effect, or another doubt; inactive = no such curve, though single readings can be large; an effect the other way counts as inactive or inconclusive.
# Key:
# CRL-7250 = normal cell line; test: Cytotoxic Profiling of Annotated Libraries Using Quantitative High-Throughput Screening (AID 1296008); conditions: Five cell lines viability, CellTiter-Glo ATP luminescence, 48-72 h; max response: hits give low values; note: nearly all actives have a fitted effect of over 60% in size
# In short: (§1)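 Cells exposed to compounds for 48 or 72 hr at 37 degrees Celsius. Viability read as ATP-coupled luminescence with CellTiter-Glo after 10 min at room temperature.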
# HaCat [1] = test: as above; conditions: Five cell lines viability, CellTiter-Glo ATP luminescence, 48-72 h; max response: hits give low values
# In short: as §1
# KB-3-1 = test: as above; conditions: Five cell lines viability, CellTiter-Glo ATP luminescence, 48-72 h; max response: hits give low values
# In short: as §1
# NIH3T3 [2] = test: as above; conditions: Five cell lines viability, CellTiter-Glo ATP luminescence, 48-72 h; max response: hits give low values
# In short: as §1
# HACAT [3] = test: qHTS assay to identify novel small-molecules to repurpose for Merkel cell carcinoma treatment (AID 1296009); conditions: MCC and control cell lines, CellTiter-Glo viability, 72 h; at 44.8 µM (top of the series) unless noted; note: nearly all actives have a fitted effect of over 60% in size
# In short: (§2)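 Dose-response viability screen; 72 hr exposure at 37 degree celsius; CellTiter-Glo added, 10 min room temperature, luminescence read; RLUs scaled between no-cell and DMSO wells.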
# MCC-13 = test: as above; conditions: MCC and control cell lines, CellTiter-Glo viability, 72 h; series mostly up to 46 µM
# In short: as §2
# MCC-26 = test: as above; conditions: MCC and control cell lines, CellTiter-Glo viability, 72 h; series mostly up to 46 µM
# In short: as §2
# MKL-1 = test: as above; conditions: MCC and control cell lines, CellTiter-Glo viability, 72 h; series mostly up to 46 µM
# In short: as §2
# MKL-2 = test: as above; conditions: MCC and control cell lines, CellTiter-Glo viability, 72 h; series mostly up to 46 µM
# In short: as §2
# UISO = test: as above; conditions: MCC and control cell lines, CellTiter-Glo viability, 72 h; series mostly up to 46 µM
# In short: as §2
# WaGa = test: as above; conditions: MCC and control cell lines, CellTiter-Glo viability, 72 h; series mostly up to 46 µM
# In short: as §2
# NIH3T3 [4] = test: as above; conditions: MCC and control cell lines, CellTiter-Glo viability, 72 h; series mostly up to 44.8 µM
# In short: as §2
# CAOV3 = test: Primary qHTS to identify gynecologic anti-cancer compounds using libraries of approved drugs and bioactive compounds (AID 1345084); conditions: Gynecologic cancer cell panel viability, ATPlite luminescence, 48 h; series mostly up to 57.5 µM; note: nearly all actives have a fitted effect of over 55% in size
# In short: (§3)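 Cell viability after 48 h drug treatment, ATPlite luminescence readout; five doses.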
# HeLa = test: as above; conditions: Gynecologic cancer cell panel viability, ATPlite luminescence, 48 h; series mostly up to 57.5 µM
# In short: as §3
# C33A = test: as above; conditions: Gynecologic cancer cell panel viability, ATPlite luminescence, 48 h; series mostly up to 57.5 µM
# In short: as §3
# CASKI = test: as above; conditions: Gynecologic cancer cell panel viability, ATPlite luminescence, 48 h; series mostly up to 57.5 µM
# In short: as §3
# Es-2 = test: as above; conditions: Gynecologic cancer cell panel viability, ATPlite luminescence, 48 h; series mostly up to 57.5 µM
# In short: as §3
# Hek293T = test: as above; conditions: Gynecologic cancer cell panel viability, ATPlite luminescence, 48 h, control line for the selectivity index; series mostly up to 57.5 µM
# In short: as §3
# Potency is the fitted concentration of half-maximal effect.
structure (smiles),measurement,setting,value
CC=C1C2C=C(C)CC1(N)c1ccc(=O)[nH]c1C2 (centres undefined),max response,CRL-7250,3.51%
same,outcome,HaCat [1],inactive
same,max response,KB-3-1,3.2%
same,max response,NIH3T3 [2],-12.9%
same,outcome,HACAT [3],inactive
same,Potency,MCC-13,inactive
same,Potency,MCC-26,inactive
same,Potency,MKL-1,inactive
same,Potency,MKL-2,inactive
same,Potency,UISO,inactive
same,Potency,WaGa,inactive
Cc1ccc(C2=Nc3ccc(Cl)cc3OC2)cc1,outcome,CRL-7250,inactive
same,outcome,HaCat [1],inactive
same,max response,KB-3-1,5.39%
same,max response,NIH3T3 [2],-2.62%
same,outcome,HACAT [3],inactive
same,Potency,MCC-13,inactive
same,Potency,MCC-26,inactive
same,Potency,MKL-1,14800 nM (active)
Cc1ccc(S(=O)(=O)OCC(=O)Nc2ccc(C(=O)O)c(O)c2)cc1,max response,CRL-7250,-2.75%
same,outcome,HaCat [1],inactive
same,outcome,KB-3-1,inactive
same,max response,NIH3T3 [2],-0.735%
same,outcome,HACAT [3],inactive
same,Potency,MCC-13,inactive
same,Potency,MKL-2,inactive
same,Potency,UISO,inactive
CNC(=O)[C@H](CC1=CN=C2C=CCC=C12)NC(=O)[C@@H](CC(=O)NO)CC(C)C,max response,CRL-7250,-4.69%
same,max response,HaCat [1],-12.2%
same,max response,KB-3-1,8.99%
same,max response,NIH3T3 [2],-0.494%
same,Potency,MCC-13,inactive
same,Potency,MCC-26,inactive
same,Potency,MKL-1,296 nM (active)
same,Potency,MKL-2,264 nM (active)
same,Potency,WaGa,296 nM (active)
CC(=O)O[C@]1(C(C)=O)CC[C@H]2[C@@H]3C=C(Cl)C4=CC(=O)[C@@H]5C[C@H]5[C@]4(C)[C@@H]3CC[C@@]21C,outcome,CRL-7250,inactive
same,max response,HaCat [1],-0.438%
same,outcome,KB-3-1,inactive
same,outcome,NIH3T3 [2],inactive
same,Potency,MCC-13,inactive
same,Potency,MCC-26,inactive
same,Potency,MKL-1,inactive
same,Potency,NIH3T3 [4],inactive
same,Potency,WaGa,inactive
CCNC(=O)c1noc(-c2cc(C(C)C)c(O)cc2O)c1-c1ccc(CN2CCOCC2)cc1,Potency,CRL-7250,83.3 nM (active)
same,Potency,HaCat [1],469 nM (active) and 41.1 nM (active)
same,Potency,NIH3T3 [2],264 nM (active) and 51.7 nM (active)
same,Potency,MCC-13,209 nM (active)
same,Potency,MKL-2,inactive
same,Potency,UISO,166 nM (active)
same,Potency,CAOV3,inactive
CN1CC(=O)N2C(Cc3c([nH]c4ccccc34)[C@H]2c2ccc3c(c2)OCO3)C1=O (some centres undefined),max response,CRL-7250,-5.59%
same,max response,HaCat [1],4.52%
same,max response,KB-3-1,-12.7%
same,Potency,MCC-13,inactive
same,Potency,MCC-26,inactive
same,Potency,MKL-1,inactive
same,Potency,MKL-2,inactive
same,Potency,UISO,inactive
same,Potency,WaGa,inactive
CNC(=O)c1cc(COc2nnc(Nc3ccc(Cl)cc3)c3ccoc23)ccn1,max response,CRL-7250,-22.5%
same,max response,HaCat [1],1.3%
same,max response,KB-3-1,-2.71%
same,max response,NIH3T3 [2],-16.8%
same,Potency,MCC-13,inactive
same,Potency,MCC-26,inactive
same,Potency,MKL-1,inactive
same,Potency,MKL-2,inactive
same,Potency,WaGa,inactive
Oc1ccc(C=Cc2cc(O)cc(O)c2)cc1,max response,CRL-7250,-12.2%
same,max response,HaCat [1],-24.3%
same,max response,KB-3-1,-2.23%
same,Potency,MCC-13,inactive
same,Potency,MCC-26,inactive
same,Potency,MKL-1,inactive
COc1c(C)cnc(Cn2cnc3c(Cl)nc(N)nc32)c1C,Potency,CRL-7250,935 nM (active)
same,Potency,HaCat [1],296 nM (active)
same,Potency,NIH3T3 [2],526 nM (active)
same,Potency,MKL-2,inactive
same,Potency,UISO,743 nM (active)
same,Potency,WaGa,209 nM (active)
COc1cc2c(cc1OC)CC(=O)N(CCCN(C)C[C@H]1Cc3cc(OC)c(OC)cc31)CC2,max response,CRL-7250,4.25%
same,max response,HaCat [1],-15.9%
same,max response,KB-3-1,6.36%
same,max response,NIH3T3 [2],-18.8%
same,Potency,MCC-13,inactive
same,Potency,MCC-26,inactive
same,Potency,MKL-1,inactive
same,Potency,MKL-2,inactive
same,Potency,UISO,inactive
same,Potency,WaGa,inactive
CC1(C)CC(=O)c2c(C(F)(F)F)nn(-c3ccc(C(N)=O)c(NC4CCC(O)CC4)c3)c2C1 (centres undefined),Potency,CRL-7250,259 nM (active)
same,Potency,HaCat [1],132 nM (active) and 231 nM (active)
same,Potency,KB-3-1,105 nM (active)
same,Potency,NIH3T3 [2],235 nM (active) and 184 nM (active)
same,Potency,UISO,166 nM (active)
same,Potency,HeLa,inactive
O=C1Nc2ccc(I)cc2C1=Cc1cc(Br)c(O)c(Br)c1,outcome,CRL-7250,inactive
same,max response,HaCat [1],4.95%
same,max response,KB-3-1,8.65%
same,max response,NIH3T3 [2],-9.84%
same,Potency,MCC-13,inactive
same,Potency,MCC-26,inactive
same,Potency,MKL-1,inactive
same,Potency,MKL-2,inactive
same,Potency,WaGa,inactive
COc1cc(CNC(=O)CCCCC=CC(C)C)ccc1O,max response,CRL-7250,-19.8%
same,max response,HaCat [1],3.92%
same,max response,KB-3-1,-24.7%
same,Potency,NIH3T3 [2],10500 nM (active)
same,Potency,MCC-13,inactive
same,Potency,MCC-26,inactive
same,Potency,MKL-1,inactive
same,Potency,WaGa,inactive
Nc1nc(Cl)nc2c1ncn2[C@@H]1O[C@H](CO)[C@@H](O)[C@H]1F,Potency,CRL-7250,1660 nM (active)
same,Potency,HaCat [1],74.3 nM (active)
same,Potency,NIH3T3 [2],166 nM (active)
same,Potency,MKL-1,13.2 nM (active)
same,Potency,WaGa,inactive
O=C(Nc1cccc(C(F)(F)F)c1)Nc1cc(S(=O)(=O)NC2CC2)ccc1-c1ccsc1,max response,CRL-7250,-35.6%
same,max response,HaCat [1],-22.2%
same,max response,NIH3T3 [2],-27%
same,Potency,MCC-13,inactive
same,Potency,MCC-26,inactive
same,Potency,MKL-1,inactive
same,Potency,MKL-2,inactive
same,Potency,UISO,inactive
same,Potency,WaGa,inactive
same,Potency,C33A,inactive
same,Potency,CAOV3,inactive
same,Potency,CASKI,inactive
same,Potency,Es-2,inactive
same,Potency,HeLa,inactive
same,Potency,Hek293T,inactive
CC1(COc2ccc3c(c2)ncn3-c2ccc3cccc(N4CCC(N)CC4)c3n2)COC1,Potency,CRL-7250,11600 nM (active)
same,Potency,HaCat [1],20600 nM (active)
same,Potency,KB-3-1,5900 nM (active)
same,Potency,NIH3T3 [2],2960 nM (active)
same,Potency,MCC-13,18700 nM (active)
same,Potency,MKL-2,18700 nM (active)
same,Potency,Es-2,28200 nM (active)
same,Potency,HeLa,20000 nM (active)
same,Potency,Hek293T,20000 nM (active)
